High-throughput results (PubChem)
ALDH1A1 inh: ALDH1A1 (human) enzyme inhibition | P00352 | Purified ALDH1A1, NADH fluorescence, propionaldehyde substrate | Potency, µM (titrated, usually from 75.3 µM), usual class: inhibitors | actives 7.3% (n = 220,000) | AID 1030
HTT ATP protect: Huntington cell model cytoprotection by ATP luminescence; AID 1471; Potency, µM (top dose mostly 56.4 µM), most hits filed as activators; PC12 HTT-Q103 induced, cytoprotection, ATP luminescence, 40 h; actives 0.14% (n = 230,000); active means well fitted curve in the direction sought with a large enough effect; inconclusive means small, poorly fitted or top-dose-only effect, or another doubt; inactive means no such curve, though single readings can be large; an effect the other way counts as inactive or inconclusive; further: nearly all actives have a fitted effect of over 45% in size
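PC12 cells stably carrying ecdysone-inducible Htt exon 1 (Q103)–GFP were induced with 100 nM tebufenozide (final) alongside library compounds in a dose series. Cytoprotection was scored as retained ATP by ATPlite luminescence.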
KDM4E inh: inhibitors of human JMJD2E histone demethylase; Potency, µM (doses to about 57.1 µM), usual class: inhibitors; AID 2147; actives 1.6% (n = 230,000); JMJD2E catalytic domain, FDH-coupled NADH fluorescence (FDH is formaldehyde dehydrogenase); further: nearly all actives have a fitted effect of over 50% in size
Target sequence (B2RXH2 1-337 limits assumed): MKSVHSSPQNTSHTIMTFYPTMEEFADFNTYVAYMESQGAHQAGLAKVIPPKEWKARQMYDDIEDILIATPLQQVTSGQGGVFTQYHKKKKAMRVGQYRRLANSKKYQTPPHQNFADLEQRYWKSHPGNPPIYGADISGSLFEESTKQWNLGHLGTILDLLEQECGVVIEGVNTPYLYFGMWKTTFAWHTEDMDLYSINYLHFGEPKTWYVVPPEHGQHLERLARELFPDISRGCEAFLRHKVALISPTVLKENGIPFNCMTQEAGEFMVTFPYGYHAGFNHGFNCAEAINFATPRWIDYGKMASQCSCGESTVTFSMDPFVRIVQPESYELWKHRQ
Lamin A splicing: modulators of lamin A splicing | HeLa LMNA splicing GFP/RFP minigene ratio, 48 h | Potency, µM (series often up to 46.1 µM), most hits filed as inhibitors | actives 0.01% (n = 200,000) | AID 1487; active means well fitted inhibition curve with a large enough effect in the signal ratio, with a control signal flat, not every such curve was filed as active; inconclusive means small, poorly fitted or top-dose-only effect, or effect the other way, or a change in a side signal; the % refers to the signal ratio
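Read-out is the ratio of GFP to DsRed2 object intensity, acquired by 488 nm laser-scanning cytometry on HeLa lamin A-EGFP minigene reporter cells. Compound incubation 48 hrs at 37 °C in Opti-MEM with 2% FBS; DMSO 0.5% final.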
HPGD inh: blocks human HPGD enzyme activity; purified HPGD, NADH fluorescence kinetic, PGE2 substrate; Potency, µM, actives largely listed as inhibitors; actives 4.3% (n = 150,000); AID 894
Target sequence (P15428 whole entry, looked up): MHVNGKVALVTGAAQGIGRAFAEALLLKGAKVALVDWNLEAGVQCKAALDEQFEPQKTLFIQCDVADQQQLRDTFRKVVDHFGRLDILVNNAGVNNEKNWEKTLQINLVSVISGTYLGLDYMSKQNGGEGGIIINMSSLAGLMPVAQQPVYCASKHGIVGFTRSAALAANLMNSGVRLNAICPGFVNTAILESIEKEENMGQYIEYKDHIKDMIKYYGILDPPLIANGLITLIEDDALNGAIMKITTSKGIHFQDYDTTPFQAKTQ
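20 nM HPGD preincubated 15 min at room temperature with compound in 50 mM Tris-HCl pH 8, 0.01% Tween 20. Started with 1 mM NAD+ and 30 uM prostaglandin E2; NADH fluorescence (360/450 nm) read 5 times over 30-s intervals, last minus first.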
HTT aggregate: reduces HttQ103-GFP aggregates in PC12 cells | Potency, µM (highest dose often 46.1 µM), hits mostly inhibitors | actives 1.1% (n = 220,000) | PC12 HttQ103-GFP aggregates, Acumen cytometry, 40 h; active means well fitted curve in the direction sought with a large enough effect; inconclusive means small, poorly fitted or top-dose-only effect, or another doubt; inactive means no such curve, though single readings can be large; an effect the other way counts as inactive or inconclusive; further: nearly all actives have a fitted effect of over 60% in size
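Compounds (qHTS titration) were added to PC12 cells expressing an ecdysone-driven HTT exon 1 Q103–GFP fusion after induction with 100 nM tebufenozide. Aggregate formation was measured as GFP objects in cell lysates.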
A number is an active result; . = inactive; ? = inconclusive; / = no result shown; [ ] = dose if it differs, or a comment. In the library only some 9.2% were active in any assay of this set; here they are far more common. Unless noted, the call rests on the fitted dose curve; in most records, active means well fitted inhibition curve with a large enough effect (not every such curve was filed as active); inconclusive means small, poorly fitted or top-dose-only effect, or another doubt; inactive means no such curve, though single readings can be large or run the other way.

SMILES | ALDH1A1 inh | HTT ATP protect | KDM4E inh | Lamin A splicing | HPGD inh | HTT aggregate
Cc1cc(C)c2c(N)c(C(=O)c3ccccc3Cl)sc2n1 | ? | .[10 µM] | . | / | / | .[9.22 µM]
O=C(CSc1nc(-c2ccccc2)cs1)NC(=O)NCc1ccco1 | ? | .[10 µM] | . | ? | . | .
O=C(NCc1cccnc1)c1cccs1 | . | / | . | . | / | /
CCOC(=O)C1CCCN(Cc2cc(Br)ccc2OC)C1 (stereo unspecified) | 10µM | .[10 µM] | ? | . | . | .
O=C(OCc1cc(=O)n2nc(C3CC3)sc2n1)c1ccc(NC(=O)c2ccccc2F)cc1 | / | / | / | . | / | /
Cc1cc(C)c2c(=O)n(CC(=O)N3CCC(Cc4ccccc4)CC3)sc2n1 | 7.1µM | .[10 µM] | ? | . | 4.5µM | ?
CCOC(=O)C1=C(CSc2nc(C)ccc2C#N)OC(N)=C(C#N)C1c1cccc(OC)c1OC (stereo unspecified) | 28.2µM | .[0.074 µM] | ? | . | . | ?
COc1ccc(N=c2scc(-c3ccc(S(=O)(=O)N4CCOCC4)cc3)n2CCCO)cc1 | ? | .[10 µM] | . | ? | . | 13µM
O=C(CSc1nnc2c3ccccc3c3ccccc3c2n1)Nc1ccccc1 | . | . | . | . | . | .
O=C(NCc1ccccc1)c1nc(-c2ccc(Cl)cc2)n2c1CCCCC2 | / | / | / | . | / | /
COc1ccccc1NC1SC(=O)N(c2ccccc2)C1=O (stereo unspecified) | 5µM | .[10 µM] | . | ? | . | .
COCCn1c(-c2ccc(Br)cc2)nc2oc3cc(OC)ccc3c(=O)c2c1=O | / | .[10 µM] | . | / | / | .[9.22 µM]
COc1cc(/C=C(\C#N)C(=O)NCC2CCCO2)ccc1O (stereo unspecified) | ? | .[10 µM] | . | ? | . | .
Cc1ccccc1-n1nnnc1Sc1nnnn1-c1ccccc1 | 25.1µM | . | . | ? | . | 14.1µM
CCNC(=O)C/C(C)=N/NC(=O)C1CCCCC1 | . | .[10 µM] | . | . | . | .
COc1ccc(-n2[nH]c(C)cc2=O)cc1 | 3.2µM | . | . | ? | . | ?
COc1ccc(CCNC(=O)CSc2nnc(-c3ccccc3)o2)cc1OC | . | .[10 µM] | . | . | . | .
Cc1cc(C)cc(N2C(=O)CC(N3CCOCC3)C2=O)c1 (stereo unspecified) | . | . | . | . | . | ?
Cc1cc(=O)n(CC(=O)Nc2cc(Cl)ccc2C)c(C(C)C)n1 | . | .[10 µM] | . | . | / | .
CC(C)N(C(=O)CO/N=C/c1cccc([N+](=O)[O-])c1)C(C)C | ? | . | . | . | / | .
O=C(Nc1cccc(F)c1)c1ccc(Br)o1 | . | . | . | . | . | ?
COc1cccc(CNC(=O)CCCN2C(=O)CCn3nc(-c4cccn4C)cc32)c1 | / | / | / | . | / | /
N#C[C@@H]1[C@@H]2C(=O)N(c3ccc4c(c3)OCCO4)C(=O)[C@@H]2C2c3ccccc3C=CN21 (stereo partly specified) | ? | .[10 µM] | . | . | ? | .
CCCn1c(O)c(N=NC(=O)c2ccco2)c2ccccc21 | ? | .[10 µM] | . | ? | . | .
CCC(=O)N1c2ccccc2CC1C(=O)NCCc1ccc(SC)cc1 (stereo unspecified) | / | / | / | . | / | /
SMILES | ALDH1A1 inh | HTT ATP protect | KDM4E inh | Lamin A splicing | HPGD inh | HTT aggregate
CC1Cc2cc(S(=O)(=O)NCCc3ccccc3)ccc2N1C(=O)C1CCC1 (stereo unspecified) | / | / | / | . | / | /
Cc1cccc(-n2c(-c3csc(C)c3C)n[nH]c2=S)c1 | . | / | . | . | 10µM | .
N#C/C(=C\c1ccc(O)c(O)c1)C(=O)OCCc1cccs1 | . | . | 22µM | / | 28µM | /
Cc1ccc(CCNC(=O)c2ccc(CS(=O)(=O)c3ccc(Cl)cc3)o2)cc1 | / | / | / | . | / | /
Cc1cc(C)c(C2=NOC3C4CCC(C4)C23)c(C)c1 (stereo unspecified) | . | .[10 µM] | . | . | . | .
CCN1CCN(c2nc3sc4c(c3c(=O)n2-c2ccc(OC)cc2)CCCCC4)CC1 | 10µM | . | . | . | . | .
Cc1ccc(C(=O)Nc2cccc(C(=O)OCc3cc(=O)n4nc(C5CC5)sc4n3)c2)cc1 | / | / | / | . | / | /
O=c1[nH]c(S)nc2sc3c(c12)CCCC3 | 4.5µM | . | ? | / | / | ?
Cc1ccc(Cl)cc1N1CCN(C(=O)c2c(C)oc3ncnc(N4CCOCC4)c23)CC1 | / | / | / | . | / | /
Cc1ccccc1/C=N/n1c(-c2ccccn2)n[nH]c1=S | / | .[10 µM] | . | / | / | .[9.22 µM]
O=C(N/N=C/c1c(O)n(-c2ccccc2Cl)c(=O)c2ccccc12)C1COc2ccccc2O1 (stereo unspecified) | ? | .[10 µM] | ? | ? | ? | 13µM
O=C(NCc1ccccc1)c1ccc2c(=O)n(CCCN3CCCC3=O)c(=S)[nH]c2c1 | 4.5µM | . | . | . | . | .
COc1ccc(OC)c(NC(=O)c2ccccc2N(Cc2ccccc2)S(C)(=O)=O)c1 | ? | .[10 µM] | . | . | / | .[9.22 µM]
O=C(CNC1CCCCC1)N1CCc2ccccc2C1 | 11µM | . | . | . | . | .
COc1ccc(/C=N/Nc2ncc(Br)cn2)c(OC)c1 | . | 3.5µM | . | / | / | ?
CCOC(=O)C1CCCN(Cc2c(Cl)cccc2Cl)C1 (stereo unspecified) | ? | . | ? | . | . | .
O=C(Cn1cc(C(F)(F)F)ccc1=O)N/N=C/c1ccccc1 | . | . | . | .[9.22 µM] | / | .
COc1ccc(CNc2nc(-c3ccco3)nn2S(=O)(=O)c2ccc3ccccc3c2)cc1OC | / | / | / | . | / | /
COC(=O)c1sccc1NC(=O)CSc1nnnn1-c1ccccc1F | 14.1µM | .[0.074 µM] | . | ? | . | .
CCn1cc(C(=O)OCC(=O)Nc2cccc(S(=O)(=O)N3CCOCC3)c2)c(=O)c2ccc(C)nc21 | ? | . | . | . | . | .
O=C(O)c1ccc(N/N=C/c2cn(Cc3ccc(F)cc3)c3ccccc23)cc1 | / | .[10 µM] | ? | / | / | .[9.22 µM]
CC1CCCCN1S(=O)(=O)c1cnc(Cl)c(Br)c1 (stereo unspecified) | 2.5µM | / | . | . | . | ?
COc1ccc(C(=O)/C=C/NCc2ccc(F)cc2)cc1OC | 22µM | .[10 µM] | ? | / | / | .[9.22 µM]
Cc1cc(C)c2c(=O)n(-c3ccccc3)[nH]c2n1 | ? | . | . | . | . | .
COc1ccc(Cc2nn3c(-c4ccccc4Br)nnc3s2)cc1 | ? | . | . | ? | ? | ?
Cc1ccc(O)c(C2=NOC(O)(C(F)(F)C(F)F)C2)c1 (stereo unspecified) | . | . | . | ? | 5µM | .
COC(=O)C1=C(C)NC(=O)CC1c1ccccc1 (stereo unspecified) | . | .[1.9 µM] | . | . | . | .
Cc1ccc(-c2nn(C)c(=O)c3ccccc23)cc1CNC(=O)c1ccco1 | . | . | . | . | 3.55µM | ?
